Assay outcomes deposited in PubChem BioAssay by The Scripps Research Institute Molecular Screening Center.
CHRM1 agonist = human M1 muscarinic receptor agonists, primary screen, Fluo-8 calcium fluorescence, CHO-K1 cells, HTS; Muscarinic acetylcholine receptor M1 (Homo sapiens), P11229; CHO-K1 hM1, agonist mode; 0% DMSO, 100% acetylcholine EC100; activation, % at 3 µM; 360,000 tested, 0.33% active; AID 588814, 2011;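 active = activation above the run's mean compound activation plus 3 SD, cut at about 16% in these data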;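 also: peak over basal fluorescence ratio within a 140 s kinetic read after compound addition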
Target sequence (P11229 whole entry, looked up): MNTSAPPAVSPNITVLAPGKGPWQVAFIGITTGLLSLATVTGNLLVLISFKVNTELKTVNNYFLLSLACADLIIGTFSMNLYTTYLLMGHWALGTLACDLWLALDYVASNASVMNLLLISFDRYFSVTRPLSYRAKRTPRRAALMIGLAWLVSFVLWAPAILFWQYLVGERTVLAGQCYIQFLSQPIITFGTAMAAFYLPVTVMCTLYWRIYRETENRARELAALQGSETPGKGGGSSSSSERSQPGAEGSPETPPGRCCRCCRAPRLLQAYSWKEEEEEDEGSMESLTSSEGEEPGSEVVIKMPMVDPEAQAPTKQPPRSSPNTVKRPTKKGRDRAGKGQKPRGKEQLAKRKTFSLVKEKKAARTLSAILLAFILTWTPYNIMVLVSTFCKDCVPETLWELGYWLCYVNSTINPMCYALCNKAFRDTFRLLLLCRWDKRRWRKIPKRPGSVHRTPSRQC
M1 PAM = human M1 muscarinic receptor positive allosteric modulators, primary screen, CHO-K1 cells, Fluo-8 calcium fluorescence, 1536-well. Muscarinic acetylcholine receptor M1 (Homo sapiens), P11229. CHO-K1 hM1, ACh EC20; 0% = ACh EC20, 100% = maximal ACh. activation, % at 3 µM. 360,000 tested, 0.088% active; in the data active = activation above about 19%, passing the limit was not always enough
CHO-K1 Ca PAM = nonselective calcium activators in parental CHO-K1 cells, primary screen, counter-screen for M1 PAM project, cell-based, Fluo-8 calcium fluorescence, full deck, 1536-well; ATP EC20; 0% at ATP EC20, 100% at ATP max; activation, % at 3 µM; 360,000 tested, 0.02% active;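 active = activation above the run cutoff, the mean activation of all test compounds plus 3 SD, cut at about 40% in these data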;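 also: peak over basal fluorescence ratio in a 140 s read after ATP addition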
CHO-K1 Ca ag = counter-screen for M1 agonists: effect in parental CHO-K1 cells | 360,000 tested, 0.48% active | activation, % at 3 µM | Fluo-8 calcium fluorescence; scaled to maximal ATP response, vehicle zero | AID 602248, 2012; in the data active = activation above about 15%;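 also: untransfected CHO-K1 host cells lacking M1 receptor as counterscreen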
CHRM1 antagonist = human M1 muscarinic receptor antagonists, primary screen, CHO-K1 cells, Fluo-8 calcium fluorescence, 1536-well. Muscarinic acetylcholine receptor M1 (Homo sapiens), P11229. CHO-K1 hM1, ACh EC80 antagonist. inhibition, % at 3 µM. 360,000 tested, 1.3% active;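 active = percent inhibition above its own plate's cutoff, namely the mean of that plate's compound wells plus 3 SD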;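 also: peak over basal fluorescence ratio during 140 s after agonist addition; 0% = ACh EC80 plus DMSO and 100% = DMSO alone without agonist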
CHO-K1 Ca antag = nonselective inhibitor or artifact in parental CHO-K1 cells; AID 602250; inhibition, % at 3 µM; 360,000 tested, 0.6% active; ATP-induced calcium, Fluo-8 fluorescence;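 active = inhibition above a per-plate cutoff, the plate's mean sample inhibition plus 3 SD, cut at about 24% in these data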;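 also: 0% = DMSO plus EC80 ATP and 100% = DMSO alone without ATP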
Active calls of the source: *. Compounds with a hit are over-represented: about 2.3% of the library has one in this group of screens.

SMILES | CHRM1 agonist | M1 PAM | CHO-K1 Ca PAM | CHO-K1 Ca ag | CHRM1 antagonist | CHO-K1 Ca antag
CCc1ccc(NC(=O)C(CC)c2ccccc2)cc1 (centres undefined) | 26* | -6 | 24 | 19* | 17 | -4
Fc1ccc(Cn2cnc3ccccc32)cc1 | 0 | 6 | 11 | 1 | -6 | -2
CC(C)Oc1cccc(-c2cc(C(=O)N3CCN(c4ncccn4)CC3)c3ccccc3n2)c1 | 6 | -6 | 0 | 5 | 27* | 19
CC(/C=N/n1cnnc1)=C\c1ccccc1 | 9 | 8 | 18 | 2 | -13 | -3
COc1ccc(N2CCN(CCCn3ccc(NC(=O)OCc4ccccc4)nc3=O)CC2)cc1 | -11 | -15 | 9 | 0 | 7 | -7
CCn1c(C)cc2c(c1=O)C(c1ccc3c(c1)OCO3)C(C#N)=C(N)O2 (centres undefined) | -15 | -34 | 0 | 0 | 66* | -2
CCOC(=O)C1=CCN(S(=O)(=O)c2ccccc2Cl)C1c1ccc(Cl)c(Cl)c1 (centres undefined) | -6 | -12 | 7 | 1 | 14 | 8
OCCNC(=S)NCCc1ccccc1 | -6 | -2 | -5 | 1 | 6 | 10
COc1ccc(S(=O)(=O)NCC2CCCN(Cc3ccc(OC)cc3F)C2)cc1 (centres undefined) | -14 | 2 | 23 | 1 | -3 | -15
CCN(CC)CCNC(=O)c1ccc(NC(=O)c2cccc(S(=O)(=O)N3CCCCCC3)c2)cc1 | -8 | -30 | 10 | 0 | 101* | -9
Cc1ccsc1C1C2=C(CCCC2=O)Nc2ncnn21 (centres undefined) | -1 | -10 | -4 | 0 | 9 | 31*
Cc1noc(C)c1CCC(=O)NC1CCCN(Cc2ccc(CC(C)C)cc2)C1 (centres undefined) | -5 | -22 | -13 | 3 | 54* | -9
CC1CC(CC(=O)NC(=S)Nc2ccccc2Cl)C(=O)O1 (centres undefined) | -5 | 5 | 11 | 0 | -10 | -1
Cc1csc(NC(=O)Cc2ccc(Cl)cc2)n1 | -1 | 7 | 6 | 1 | -6 | -9
CCOc1ccc(S(=O)(=O)Nc2nc3ccc(OC)cc3s2)cc1 | -2 | 1 | 9 | 0 | 5 | 0
COC(=O)c1ccc(-n2c(C)cc(C(=O)CSc3cccc[n+]3[O-])c2C)cc1 | -4 | 7 | 8 | 16* | -9 | -2
CCn1c(=O)c2c(nc3n2CCCN3c2cccc(C)c2)n(C)c1=O | -1 | 2 | 9 | 0 | -3 | -7
COc1cc(OC)c(C(=O)OCC(=O)N2CCN(S(=O)(=O)c3ccc(C)cc3C)CC2)cc1OC | -6 | 4 | 17 | 2 | -9 | -23
CCOC(=O)Cc1csc(NC(=O)c2ccc(N3CCOCC3)cc2[N+](=O)[O-])n1 | 2 | -9 | 0 | 12 | 11 | -15
CN1CCN(C2Cc3cc(F)ccc3Sc3ccc(Cl)cc32)CC1 (centres undefined) | -1 | -26 | 14 | 5 | 100* | -17
Cc1ccc(F)cc1NC(=O)COC(=O)C1CC2CCCC(C1)C2=O (centres undefined) | -3 | -10 | -15 | 0 | 16 | 16
CC[C@H](C)[C@H]1CNC(=S)N1CC1CCN(CCC(C)(C)C)CC1 | -8 | 4 | 2 | 0 | -4 | -11
CN(C(=S)Nc1ccc(Oc2ccccc2)cc1)C1CCCCC1 | -9 | -26 | 7 | 4 | 39* | 13
Cc1cccc(C)c1NC(=O)CN(C)C(C)C(=O)Nc1ccccc1-c1ccccc1 (centres undefined) | -1 | 15 | 20 | 1 | -13 | -15
CCNc1ccc2noc3c2c1C(=O)c1ccccc1-3 | 75* | -20 | -2 | 51* | 36* | 27*
SMILES | CHRM1 agonist | M1 PAM | CHO-K1 Ca PAM | CHO-K1 Ca ag | CHRM1 antagonist | CHO-K1 Ca antag
CCCCn1c(N)c(N(Cc2ccccc2OC)C(=O)c2ccc([N+](=O)[O-])s2)c(=O)[nH]c1=O | 0 | 0 | 0 | 0 | -4 | -4
Cc1nc(NC(=O)CSc2nc3ccccc3s2)sc1C(=O)N(C)C | 1 | 25* | 6 | 3 | -20 | -11
Cc1ccccc1OCCCCc1c(C)n[nH]c1C | -2 | -13 | -4 | 9 | 29* | 15
CCCN(CC(=O)Nc1ccccc1C)C(=O)c1ccc2c(c1)S(=O)(=O)N=C1CCCCCN12 | -3 | 8 | -2 | 0 | -9 | -15
CCCN1C(=O)/C(=C/c2c(N3CCNC(=O)C3CC(=O)OCC)nc3c(C)cccn3c2=O)SC1=S (centres undefined) | 13 | -17 | -5 | 10 | 39* | 10
COc1ccc(C(=O)NCCn2ccc3ccccc32)c(OC)c1 | 2 | 4 | 41* | 2 | -26 | -35
O=C(O)c1c[nH]c2nccnc12 | -1 | 5 | 20 | 0 | -13 | -11
CC(=O)c1ccc(NC(=O)Nc2cccc(Cl)c2)cc1 | 11 | -19 | -5 | 13 | 27* | 34*
Cn1c2ccccc2c(=O)c2c(=O)n(C3CCCCC3)c(-c3ccco3)nc21 | 19* | 0 | 25 | 24* | 1 | -3
COc1ccccc1CNc1nc(NCCNC(C)=O)c2sccc2n1 | -8 | 5 | 18 | 1 | -19 | -4
O=c1nc(-c2ccccc2)c2cc(Br)ccc2[nH]1 | 5 | 15 | -3 | 0 | -7 | -4
CC(=O)c1c(C)[nH]c(C(=O)OCC(=O)Nc2ccc(Cl)cc2[N+](=O)[O-])c1C | -1 | -13 | -8 | 13 | 34* | 37*
COCOc1ccc(/C=C/C(=O)c2c(O)cc(OCOC)cc2OCOC)cc1 | -4 | 6 | 19 | 1 | -10 | -8
COc1cc(-c2cnc3c(NC=O)cc(-c4cccc(C(=O)NCCN(C)C)c4)cn23)cc(OC)c1OC | -9 | 14 | 6 | 0 | -17 | -3
Cc1onc(-c2ccccc2)c1C(=O)NCC(=O)Nc1cc(Cl)ccc1Cl | -4 | 4 | 3 | 2 | 1 | -12
Cc1c(O)cc2c(c1O)C(=O)CC(c1ccccc1)O2 (centres undefined) | 58* | -33 | -14 | 26* | 102* | 85*
Cc1ccc(S(=O)(=O)NCCNC(=O)c2ccccc2)cc1 | -3 | 5 | 10 | 0 | 4 | -4
O=C(CN1CCCCC1)NCC1(c2ccccc2)CCCC1 | -9 | -26 | 27 | 1 | 40* | -11
